The structures appear in SMILES notation. Results filed as inconclusive are left out. The source made the active and inactive calls. Calls follow the shape of the full dose curve.
% is scaled to controls: 0 for no effect and ±100 for the full control effect.

Thyrotropin receptor (Homo sapiens), sequence (P16473 whole entry, looked up): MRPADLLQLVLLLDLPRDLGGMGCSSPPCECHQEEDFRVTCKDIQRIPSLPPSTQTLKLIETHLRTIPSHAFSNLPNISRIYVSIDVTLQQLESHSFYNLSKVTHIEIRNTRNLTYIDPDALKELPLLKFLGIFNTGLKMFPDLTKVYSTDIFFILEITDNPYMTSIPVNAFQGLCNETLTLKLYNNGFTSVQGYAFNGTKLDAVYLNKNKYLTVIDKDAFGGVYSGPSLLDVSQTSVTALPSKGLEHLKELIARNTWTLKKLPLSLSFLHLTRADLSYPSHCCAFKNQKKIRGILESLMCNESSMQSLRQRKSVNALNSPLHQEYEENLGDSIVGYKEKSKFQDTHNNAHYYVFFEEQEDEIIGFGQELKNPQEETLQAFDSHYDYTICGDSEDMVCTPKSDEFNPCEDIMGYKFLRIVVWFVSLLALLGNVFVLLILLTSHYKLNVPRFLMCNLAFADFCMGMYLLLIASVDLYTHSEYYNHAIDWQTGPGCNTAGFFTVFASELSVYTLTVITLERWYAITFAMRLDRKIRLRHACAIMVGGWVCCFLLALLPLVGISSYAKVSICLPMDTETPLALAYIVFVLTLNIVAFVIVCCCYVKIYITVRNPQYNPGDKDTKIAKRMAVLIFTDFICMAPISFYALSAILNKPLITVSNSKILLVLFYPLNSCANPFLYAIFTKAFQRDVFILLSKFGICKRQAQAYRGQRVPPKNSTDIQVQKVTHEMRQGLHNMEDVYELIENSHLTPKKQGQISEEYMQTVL

The target of the experiment is Thyrotropin receptor (Homo sapiens) (UniProt P16473). The experiment in a line: qHTS assay to identify small molecule antagonists of the thyroid stimulating hormone receptor (TSHR) signaling pathway (AID 1259385). Also: nearly all actives have a fitted effect of over 20% in size. Conditions: TSHR-HEK293 cAMP HTRF, TSH-stimulated antagonist mode; series mostly up to 92.4 µM. The text has this:
U.S. Tox21 Program National Center for Advancing Translational Sciences [NCATS] NIH Chemical Genomics Center [NCGC] U.S. Environmental Protection Agency [EPA] National Institutes of Environmental Health Sciences [NIEHS] National Toxicology Program [NTP] U.S. Food and Drug Administration [FDA] Tox21 Assay Overview: TSHR is the receptor for thyrotropin (thyroid stimulating hormone or TSH), a member of the glycoprotein hormone family. TSH is released by the anterior pituitary gland and is the main regulator of thyroid gland growth and development. Upon binding circulating thyrotropin, a G-protein signal cascade activates adenylyl cyclase and […] cAMP concentration is increased. cAMP is a key second messenger involved extensively in cellular signal transduction pathways associated with the majority of G-protein coupled receptors (GPCRs). The activation of these GPCRs by neurotransmitters, lipids, nucleotides, peptides and hormones results in the activation or the inhibition of plasma membrane-bound adenylate cyclase through heterotrimeric G-proteins. A cell-based TSHR assay can be used to screen chemical compounds that modulate TSHR either in agonist or antagonist mode.
Tox21 Assay Protocol Summary: TSHR-Hek293 cells were dispensed at 800 cells/4uL/well in 1536-well white plates using a Multidrop dispenser. After the assay plates were incubated at a 37C/5% CO2 incubator for 18 hrs, 23 nL of compounds dissolved in DMSO, positive controls or DMSO only was transferred to the assay plate by a pin tool, followed by 1 ul medium containing Ro20-1724. For the antagonist mode screening, 1 uL of TSH was added on the top of the cell/compound mixtures to achieve a final agonist concentration of 1.5 ng/mL. After 30 min of incubation at room temperature, 2.5 ul/well of cAMP-d2 and 2.5 ul/well of anti-cAMP-cryptate were added respectively into the assay plates using a Flying Reagent Dispenser. The plates were incubated at room temperature for 1 hr. The fluorescence intensity in the plates was measured using an Envision plate reader. Each test compound was measured at 15 concentrations and in triplicates.
(In general: Quantitative high-throughput screening tests each substance at several concentrations.)
As to `CCC1(c2cccc(O)c2)CCCCN(C)C1` (stereo not given), the result was inactive.
Same read-out and setting: to `O=P(O)(O)c1ccccc1` belongs “inactive”.
Still for that read-out and setting: to `Clc1ccc(C(Cl)(Cl)Cl)cn1` belongs “inactive”; to `Cc1cccc2sc3nncn3c12`, “inactive”; to `CCOC1Oc2ccc(OS(C)(=O)=O)cc2C1(C)C` (stereo not given), “inactive”.
Take `CN1C(=O)COc2c(C(=O)NC3CN4CCC3CC4)cc(Cl)cc21` (stereo not given): the result was inactive.
As to `C=CCCC#N`, the call was inactive.
Still for that read-out and setting: to `O=[N+]([O-])c1cccc(CCl)c1` belongs “inactive”; to `NC(=O)OCCCc1ccccc1`, “inactive”; to `NCC1(CC(=O)O)CCCCC1`, “inactive”.
Still for that read-out and setting: for `S=C=S` the value was “inactive”; for `C1CN2CCC1CC2`, “inactive”.
Still for that read-out and setting: to `O=C(Cl)CCl` belongs “inactive”.
For `COc1cccc([C@@]2(O)CCCC[C@@H]2CN(C)C)c1`, the compound was called inactive.
Still for that read-out and setting: for `N#CC(Br)(Br)C(N)=O` the value was “inactive”; for `Oc1ccc(Cc2ccc(O)cc2)cc1`, “inactive”.
Take `BrCCc1ccccc1`: the compound was called inactive.
As to `CCCC(C)(COC(N)=O)COC(N)=O`, the result was inactive.
As to `NNC(N)=O`, the compound was called inactive.
The same measure, in the same setting: for `CCOP(=O)(CN(CCO)CCO)OCC` the value was “inactive”; for `C[C@]12C=CC(=O)C=C1CC[C@@H]1[C@@H]2CC[C@@]2(C)[C@H]1CC[C@]2(C)O`, “inactive”.
The same measure, in the same setting: for `CCCCCCC1CCOC1=O` (stereo not given) the value was “inactive”; for `Cc1cc(OC(=O)N(C)C)nn1C(=O)N(C)C`, “inactive”.
The same measure, in the same setting: to `CN(CCO)CCO` belongs “inactive”.
On to `Brc1c(Br)c(Br)c(Br)c(Br)c1Br`, for which the activity change, negative = inhibition was 0.318% [at 8.39 µM] (inactive).
With `O=C(NC(=O)c1c(F)cccc1F)Nc1cc(Cl)c(F)c(Cl)c1F`, the outcome was inactive.
The same measure, in the same setting: for `O=C(Cl)C(Cl)(Cl)Cl` the value was “inactive”.
`BrCc1ccc(Br)cc1`: the compound was classed as inactive.
On the same count and under the same terms, to `Clc1nc(Cl)nc(Nc2ccccc2Cl)n1` belongs “inactive”.
Still for that read-out and setting: to `O=C(Cl)OCc1ccccc1` belongs “inactive”; to `CCOP(=S)(OCC)SCCl`, “inactive”.
On the same count and under the same terms, for `ClCCCCCCCl` the value was “inactive”; for `CCOC(=O)CC(SP(=S)(OC)OC)C(=O)OCC` (stereo not given), “inactive”; for `ClC(Cl)(Cl)Cl`, “inactive”.
As for `C=C1CC[C@@]2(O)[C@H]3Cc4ccc(O)c5c4[C@@]2(CCN3CC2CC2)[C@H]1O5`, the compound was classed as inactive.
Still for that read-out and setting: for `NNCc1ccccc1` the value was “inactive”; for `CON(C)C(=O)Nc1ccc(Br)c(Cl)c1`, “inactive”; for `CCCCOC(C)=O`, “inactive”.
The same measure, in the same setting: for `CC(=O)CN(CC(C)=O)N=O` the value was “inactive”.
On to `C=CCc1cc(OC)c2c(c1)OCO2`, for which the call was inactive.
